Reference: PubChem BioAssay AID720597 (Broad Institute, 2013)
Potency and affinity values are given separately.

Target: NAD-dependent protein deacylase sirtuin-5, mitochondrial (Homo sapiens) (UniProt Q9NXA8)
Experiment: blockers of sirtuin-5 peptide desuccinylation – biochemical, fluorescence imaging, cherry-pick, set 6, dose response (AID 720597);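 note: lower AMC signal can also come from blocking the trypsin step; 0% = median of neutral control wells and -100% = median of positive control wells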
Conditions: Purified SirT5, succinyl-peptide-AMC/trypsin fluorescence; series mostly up to 15 µM; activity change, negative = inhibition: at the top concentration;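 active = fitted half-maximal dose no more than twice the top valid tested dose, for compounds that lower signal; inconclusive = fit invalid, or curve flat with activity between -70 and -30; inactive = potency past limit, curve flat within ±30, or signal increasing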

Chain of NAD-dependent protein deacylase sirtuin-5, mitochondrial (Homo sapiens) (Q9NXA8 whole entry, looked up): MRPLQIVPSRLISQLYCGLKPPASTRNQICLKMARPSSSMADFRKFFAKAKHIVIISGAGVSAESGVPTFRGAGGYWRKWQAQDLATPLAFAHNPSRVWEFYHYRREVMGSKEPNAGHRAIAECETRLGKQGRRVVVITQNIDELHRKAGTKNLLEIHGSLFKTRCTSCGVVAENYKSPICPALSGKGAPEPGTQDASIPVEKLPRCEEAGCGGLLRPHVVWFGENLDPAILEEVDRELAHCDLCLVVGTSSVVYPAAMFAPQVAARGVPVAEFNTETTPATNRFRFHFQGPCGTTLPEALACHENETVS

Activity change, negative = inhibition, inactive:
C/C=C/c1ccc([C@@H]2[C@H](CO)N(CC3CC3)C23CN(S(=O)(=O)CC)C3)cc1 1.88%
C[C@H](O)C#Cc1cnc2c(c1)C(=O)N([C@H](C)CO)C[C@H](C)[C@@H](CN(C)CC1CCCC1)O2 -9.66%
C[C@@H]1CN([C@@H](C)CO)C(=O)c2cc(NS(=O)(=O)c3ccc(F)cc3)ccc2O[C@@H](C)CCCCO[C@@H]1CN(C)S(=O)(=O)c1ccc(Cl)cc1 -1.29%
O=C(CN1CCOCC1)N1CC[C@H]2[C@H](CO)Nc3ccc(-c4ccc(F)cc4)cc3[C@H]21 -8.05%
COCC(=O)N1[C@H](C#N)[C@H](c2ccccc2-c2cccc(F)c2)[C@H]1CO 16%
Cc1noc(C)c1NC(=O)N(C)C[C@H]1OCCCC[C@@H](C)Oc2ccc(NS(=O)(=O)c3c(C)noc3C)cc2C(=O)N([C@H](C)CO)C[C@@H]1C 0.04% [at 16 µM]
C[C@H](CO)N1C[C@H](C)[C@@H](CN(C)Cc2ccc(C(F)(F)F)cc2)Oc2ccc(NS(=O)(=O)c3ccc(F)cc3)cc2CC1=O -8.64%
C[C@@H]1CN([C@H](C)CO)C(=O)Cc2cc(NS(=O)(=O)c3ccc(F)cc3)ccc2O[C@@H]1CN(C)Cc1ccc(C(F)(F)F)cc1 -20.2%
COc1ccccc1-c1ccc([C@@H]2[C@@H]3CN(S(=O)(=O)c4ccc(-c5ccccc5)cc4)C[C@H]2N3)cc1 29.3%
C[C@@H]1CCCCO[C@@H](CN(C)C(=O)Nc2ccc(C(F)(F)F)cc2)[C@H](C)CN([C@@H](C)CO)C(=O)c2cc(NS(=O)(=O)c3ccc(Cl)cc3)ccc2O1 11.3%
C[C@H](CO)N1C[C@H](C)[C@H](CN(C)S(=O)(=O)c2cccc(F)c2)Oc2ncc(C#CC3CCCCC3)cc2C1=O 9.27%
C[C@H]1CN([C@@H](C)CO)S(=O)(=O)c2ccc(/C=C/c3ccccc3)cc2O[C@H]1CN(C)C(=O)c1ccc2c(c1)OCO2 -5.88%
NC(=O)NCC#Cc1ccc2c(c1)[C@]1(C(=O)N2)[C@H](c2ccccc2OCCO)N2[C@H](c3ccccc3)[C@H](c3ccccc3)OC(=O)[C@H]2[C@@H]1C(=O)N1CCN(c2ncccn2)CC1 -16.3%
CCS(=O)(=O)N1CC2(CN(Cc3cccc(Cl)c3)[C@H](CO)c3c2c2ccc(OC)cc2n3C)C1 11.6%
C[C@@H](O)C#Cc1ccc2c(c1)O[C@H](CN(C)Cc1ccc(-c3ccccc3)cc1)[C@@H](C)CN([C@@H](C)CO)S2(=O)=O -24.7%
Cc1ccc(-c2ccc3c(c2)O[C@@H](CN(C)Cc2ccccn2)[C@H](C)CN([C@@H](C)CO)S3(=O)=O)cc1 -10.8%
Cc1noc(C)c1NC(=O)N(C)C[C@@H]1OCCCC[C@H](C)Oc2ccc(NC(=O)Nc3ccc(F)cc3)cc2C(=O)N([C@@H](C)CO)C[C@@H]1C -8.47%
COc1ccc(S(=O)(=O)N(C)C[C@H]2Oc3cc(C#CC4CCCC4)ccc3S(=O)(=O)N([C@@H](C)CO)C[C@@H]2C)cc1 7.83%
COc1ccccc1S(=O)(=O)N(C)C[C@@H]1Oc2cc(C#CCC(C)C)ccc2S(=O)(=O)N([C@H](C)CO)C[C@H]1C -1.72%
